Assay results published in PubChem BioAssay (NCATS).
Results filed as inconclusive are left out. Active and inactive are the calls of the source. Calls come from the whole dose curve; as a rule, active = well fitted inhibition curve with a large enough effect; inconclusive = small, poorly fitted or top-dose-only effect, or effect the other way; inactive = flat fitted curve, though single readings scatter.

Molecular target: ATP-dependent 6-phosphofructokinase (Trypanosoma brucei brucei) (UniProt O15648)
Assay: qHTS Assay to Find Inhibitors of T. brucei phosphofructokinase: hit validation (AID 492961);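 note: luminescence reports ADP formed as PFK phosphorylates fructose-6-phosphate with ATP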
Conditions: T. brucei PFK, ADP-Glo luminescence; series mostly up to 51.4 µM
How it was run: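 Compounds titrated; %activity normalized to 0x and 1x enzyme controls, curve-fitted. Readout: ADP-Glo luminescence after 45 min room-temperature reaction of 1.25 nM PFK, 0.1 mM ATP, 0.5 mM F6P, pH 8.0.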

ATP-dependent 6-phosphofructokinase (Trypanosoma brucei brucei), sequence (O15648 whole entry, looked up): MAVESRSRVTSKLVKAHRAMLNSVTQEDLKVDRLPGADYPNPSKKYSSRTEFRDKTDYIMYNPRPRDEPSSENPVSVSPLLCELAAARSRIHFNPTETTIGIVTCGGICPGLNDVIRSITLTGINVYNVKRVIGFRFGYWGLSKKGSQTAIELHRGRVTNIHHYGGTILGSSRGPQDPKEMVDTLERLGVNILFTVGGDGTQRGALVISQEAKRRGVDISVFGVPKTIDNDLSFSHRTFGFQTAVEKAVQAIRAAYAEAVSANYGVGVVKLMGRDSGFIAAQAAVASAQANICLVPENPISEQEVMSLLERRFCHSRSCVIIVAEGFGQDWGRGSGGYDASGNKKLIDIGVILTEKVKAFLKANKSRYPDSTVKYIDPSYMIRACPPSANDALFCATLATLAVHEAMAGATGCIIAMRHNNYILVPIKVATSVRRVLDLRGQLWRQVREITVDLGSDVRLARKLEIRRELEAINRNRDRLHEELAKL

| Compound | outcome |
| --- | --- |
| CC(=O)NCc1c(I)c(NC(C)=O)c(I)c(C(=O)O)c1I | inactive |
| CC(=O)Oc1cccc(O)c1 | inactive |
| C[N+](C)(C)CC[N+]1(C)Cc2c(Cl)c(Cl)c(Cl)c(Cl)c2C1 | inactive |
| CC(CN(C)C)C(C)(O)Cc1ccc(Cl)cc1 (stereo not given) | inactive |
| CC(=O)OC[C@H]1O[C@@](COC(C)=O)(O[C@H]2O[C@H](COC(C)=O)[C@@H](OC(C)=O)[C@H](OC(C)=O)[C@H]2OC(C)=O)[C@@H](OC(C)=O)[C@@H]1OC(C)=O | inactive |
| Cc1cccc(C)c1NC(=O)CC12CCCN1CCC2 | inactive |
| O=c1[nH]cnc2nc[nH]c12 | inactive |
| CCCCCCCCCCC(CO)CCCCCCCC (stereo not given) | inactive |
| NS(=O)(=O)c1ccc(NC(=O)CCC(=O)O)cc1 | inactive |
| CCOc1ccc(C(=O)OCCN(CC)CC)cc1 | inactive |
| O=C(O)Cc1ccc(CCNS(=O)(=O)c2ccc(Cl)cc2)cc1 | inactive |
| O[C@@H]1CO[C@H]2[C@@H]1OC[C@@H]2O | inactive |
| O=C(O)c1ccc(OCCCOc2ccc(C(=O)O)cc2)cc1 | inactive |
| CC(=O)Nc1ccc(OCCOCCOc2ccc(NC(C)=O)cc2)cc1 | inactive |
| CC(C)(C)C(=O)OCOC(=O)[C@@H]1N2C(=O)[C@@H](NC(=O)[C@H](N)c3ccccc3)[C@H]2SC1(C)C | inactive |
